# A selection: hits, their analogues and other compounds. The true share with any hit is near 2.5%.
# GRK2 inh = compounds blocking aptamer binding on GRK2 – biochemical, human GRK2, bead flow cytometry, HTS, primary screen; inhibition of aptamer binding, % at 10 µM; hit rate 0.59% among 330,000; FAM-aptamer displacement from GRK2;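 active = inhibition of aptamer binding above 40%, roughly 3 SD of noise, on plates passing a quality check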;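 also: median bead fluorescence of bound FAM aptamer so fluorescent compounds give negative values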
# MEKK2 WT-MEK5 = modulators of MEK5 binding to wildtype MEKK2, primary screen, biochemical, multiplex bead flow cytometry, Alexa488-MEK5; binding response (% of control), % at 10 µM; hit rate 1.1% among 290,000; Mitogen-activated protein kinase kinase kinase 2 (Homo sapiens), Q9Y2U5; Alexa488-MEK5 binding to MEKK2 WT; actives lie on both sides; AID 1531, 2009; in the data active = binding response below about 67% or above about 130%
# MEKK2mut PB1 HTS = MEK5 binding signal on mutant MEKK2 PB1, primary screen, biochemical, multiplex bead flow cytometry, Alexa488-MEK5. Alexa488-MEK5 binding to MEKK2 mutant. percent response, % at 10 µM. hit rate 0.35% among 290,000; in the data active = percent response above about 24%, passing the limit was not always enough
# MEKK3 PB1 HTS = modulators of MEKK3-MEK5 PB1 binding, primary screen, biochemical, wildtype MEKK3, multiplex bead flow cytometry, Alexa488-MEK5. binding response (% of control), % at 10 µM. AID 1529, 2009. bead-based flow cytometry, Alexa488-MEK5 binding to MEKK3; actives lie on both sides; 0 = blocked by unlabeled MEK5, 100 = vehicle. hit rate 1.4% among 290,000;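 active = binding response more than 3 SD above or below the average of its plate-row segment, actives on both sides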;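 also: Alexa488 bead fluorescence after subtracting the streptavidin-only scavenger bead signal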
# Target sequence (Q99759 whole entry, looked up): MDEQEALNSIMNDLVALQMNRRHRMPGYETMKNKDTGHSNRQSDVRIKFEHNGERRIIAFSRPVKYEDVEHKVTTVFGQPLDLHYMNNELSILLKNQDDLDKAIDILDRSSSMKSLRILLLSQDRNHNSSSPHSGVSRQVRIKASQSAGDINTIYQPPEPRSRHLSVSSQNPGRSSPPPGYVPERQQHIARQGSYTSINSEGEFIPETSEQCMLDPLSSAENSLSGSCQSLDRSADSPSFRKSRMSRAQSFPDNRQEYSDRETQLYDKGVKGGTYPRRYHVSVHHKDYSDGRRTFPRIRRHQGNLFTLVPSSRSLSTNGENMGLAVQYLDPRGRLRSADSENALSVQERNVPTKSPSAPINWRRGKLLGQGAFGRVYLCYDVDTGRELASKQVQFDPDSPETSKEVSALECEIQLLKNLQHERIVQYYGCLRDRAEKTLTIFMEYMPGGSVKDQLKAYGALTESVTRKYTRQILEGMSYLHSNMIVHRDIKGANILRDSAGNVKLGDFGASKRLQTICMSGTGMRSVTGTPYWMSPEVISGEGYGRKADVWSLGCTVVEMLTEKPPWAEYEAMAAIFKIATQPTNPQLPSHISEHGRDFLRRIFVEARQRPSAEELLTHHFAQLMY
# MEKK2wt confirm = modulators of MEK5 binding to wildtype MEKK2, confirmation, biochemical, single concentration, multiplex bead flow cytometry. shares compounds with MEKK3 PB1 HTS. hit rate 2.4% among 5,900. AID 1892, 2009. binding response (% of control), % at 10 µM. Alexa488-MEK5 binding to MEKK2 WT; actives lie on both sides; in the data active = binding response below about 16% or above about 210%; inactive = in between
# MEKK2mut-MEK5 = mutant MEKK2 PB1-MEK5 binding signal retest – biochemical, single concentration, multiplex bead flow cytometry, confirmation; AID 1893, 2009; hit rate 2% among 5,900; shares compounds with MEKK3 PB1 HTS; percent response, % at 10 µM; Alexa488-MEK5 binding to MEKK2 mutant; in the data active = percent response mostly above about 71%, no sharp cut-off; inactive = mostly below about 38%;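 also: higher means compound restores mutant binding toward wildtype level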
# MEKK3 confirm = MEKK3 wild-type PB1 binding to MEK5, inhibitors, confirmation, biochemical, bead multiplex flow cytometry, single concentration, wildtype. shares compounds with MEKK3 PB1 HTS. Alexa488-MEK5 binding to MEKK3; stronger effect = lower value. binding response (% of control), % at 10 µM. hit rate 1.8% among 5,900;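 active = binding response below 72% of control, or above a set upper limit, though filed actives all read lower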;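 also: 100% = DMSO only wells and 0% = binding blocked by excess unlabeled MEK5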
# * = called active by the depositor; . = no result shown; [ ] = remark or other dose.
SMILES,GRK2 inh,MEKK2 WT-MEK5,MEKK2mut PB1 HTS,MEKK3 PB1 HTS,MEKK2wt confirm,MEKK2mut-MEK5,MEKK3 confirm
O=C(c1c[nH]c(C(=O)C(Cl)(Cl)Cl)c1)c1ccc(F)cc1F,1,107,3,106,.,.,.
Cc1nn(C)c(Nc2ccc(Br)cc2)c1Br,1,.,271*,101,99,-3,98
COc1ccc(Cl)cc1C(=O)n1nc(C)cc1C,0,102,9,103,.,.,.
N#CC(=C=[N-])c1nc2ccccc2nc1-[n+]1ccccc1,0,90,-21,86,.,.,.
NC(=O)CN1CCN(S(=O)(=O)c2ccc(Cl)cc2)CC1,4,98,-1,102,.,.,.
CCOC(=O)c1ccc(NC(=O)CCOc2ccc(OC)cc2)cc1,5,95,-8,96,.,.,.
CN1CCN(c2cc3c(c4c2[nH]c2ccccc24)C(=O)CC(C)(C)C3)CC1,0,159*,36*,115,147,44,105
O=C(CCc1nc(-c2ccccc2F)no1)NC1CCN(Cc2ccccc2)CC1,0,121,24*,106,108,0,97
CC(=O)Nc1ccc(S(=O)(=O)NCc2ccc(C)cc2)cc1,2,122,7,126*,97,-3,95
Cc1cc(-c2n[nH]c(=S)n2/N=C/C=C/c2ccccc2)n[nH]1,0,105,0,153*,103,10,105
c1ccc(N2CCN(c3nc4ccccc4[nH]3)CC2)nc1,0,84,-4,74*[inhibitor],94,-6,93
CC1CC(C)CN(CC(O)COc2ccc3c(c2)CCC3)C1 (stereo not drawn),3,110,1,152*,97,-3,98
CCN(CC)C(=O)CC(c1cc(OC)c(OC)c(OC)c1)c1c(OC)cc(OC)c2ccc(=O)oc12 (stereo not drawn),0,151*,2,123,101,-6,100
Cc1cc(OCc2cc(C(=O)NCCN3CCCCC3CO)no2)cc(C)c1Cl (stereo not drawn),2,136*,19,106,133,18,106
Cc1nn(C)cc1CN(C)Cc1ccc(OCC(O)CN2CCCCC2)cc1 (stereo not drawn),0,121,17,98,.,.,.
CCN(CC)C(=O)CSc1nnc(NC(=O)CCc2ccccc2)s1,2,115,2,156*,143,17,106
COc1ccc(C(=O)NC(=S)NCc2cccnc2)cc1[N+](=O)[O-],1,98,0,115,.,.,.
CCCC1(c2ccccc2)NC(=O)N(CC(=O)Nc2cc(OC)cc(OC)c2)C1=O (stereo not drawn),0,93,-9,99,.,.,.
CCOC(=O)c1ccc(NC(=O)C(=O)NCc2ccncc2)cc1,0,24*[inhibitor],-15,19*[inhibitor],111,12,104
N#Cc1ccc2ccn(CC(=O)NCc3ccco3)c2c1,0,139*,13,114,102,-4,99
CC1Cc2ccccc2N1S(=O)(=O)c1cccs1 (stereo not drawn),0,8.0*[inhibitor],18,104,87,-12,91
O=C(CC1C(=O)NCCN1Cc1ccc(F)cc1)NC1CCCCCCC1 (stereo not drawn),0,108,13,94,.,.,.
CC(C)COCC1CC2(CC(C)C(=O)CC2=O)C(=O)O1 (stereo not drawn),0,125,17,123*,89,-10,85
C(=N\N1CCN(C2c3ccccc3-c3ccccc32)CC1)/c1ccncc1,0,103,3,105,.,.,.
Cc1ccc(C)c(N(CC(=O)NCc2ccc3c(c2)OCO3)C(=O)CCC(=O)Nc2ccccn2)c1,1,91,-8,82*[inhibitor],102,4,104
SMILES,GRK2 inh,MEKK2 WT-MEK5,MEKK2mut PB1 HTS,MEKK3 PB1 HTS,MEKK2wt confirm,MEKK2mut-MEK5,MEKK3 confirm
CCOC(=O)c1ccc(NC(=O)CNC(=O)C23CC4CC(CC(C4)C2)C3)cc1,1,107,4,109,.,.,.
COc1ccc(OC2CCN(S(=O)(=O)c3ccc(OC)cc3)CC2)cc1,2,100,-3,103,.,.,.
O=C1CC(=C2c3ccccc3-c3ccccc32)C(=O)N1CCCCN1CCN(c2ccccc2)CC1,0,155*,12,103,147,28,102
O=C1Nc2ccc([N+](=O)[O-])cc2OC1CCN1CCCC1 (stereo not drawn),0,114,5,141*,101,1,101
CCOC(=O)C1CCN(S(=O)(=O)c2ccc(OC)c(Cl)c2Cl)CC1,3,88,-5,82*[inhibitor],103,2,102
Cc1ccc(NC(=O)CN2C(=O)N/C(=C/c3ccc(C)s3)C2=O)cc1,0,104,1,129*,98,0,103
Cc1ccc2nc(N(CCCN(C)C)C(=O)c3cc(-c4cccs4)nc4ccccc34)sc2c1,0,228*,73*,116,205,63,109
CCOC(=O)Nc1sc(=S)n(C)c1C,0,101,1,105,.,.,.
O=C(CSc1ccc(-c2ccco2)nn1)NCc1ccccc1Cl,2,109,1,135*,103,1,102
Cc1ccc(NC(=S)NC(=O)c2cncc(Br)c2)c(C)c1,0,.,.,.,.,.,.
C(=C\c1nc(N2CCCC2)c2ccccc2n1)/c1ccccc1,0,158*,30,107,153,39,111
CCOc1ccc(CC(=O)NNC(=O)/C=C/C(=O)O)cc1,1,99,6,101,.,.,.
Cc1ccc(NC(=O)CN2C(=O)N/C(=C/c3ccc(N4CCOCC4)cc3)C2=O)cc1,1,109,3,108,.,.,.
CCOC(=O)CC1C(=O)NCCN1c1nc2c(C)cccn2c(=O)c1/C=C1\SC(=S)N(CC(C)C)C1=O (stereo not drawn),.,70,-1,97,.,.,.
CCN(CC#CCC1(O)c2ccccc2-c2ccccc21)CCO,0,84,-13,77*[inhibitor],95,-6,98

# Assay outcomes (PubChem BioAssay)
